# High-throughput results (PubChem)
# Only some compounds are listed: those with a hit (about 13% of all), similar ones and a draw of the others.
# HCV inh – inhibitors of hepatitis C virus infection | Potency, µM (series often up to 41.8 µM), usual class: inhibitors | 3.4% of 340,000 active | AID 651820 | Huh7.5.1 HCVcc-Cre infection, luciferase reporter, 44 h
#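 Cells seeded at 1,000/well and cultured 4 h, then compounds added followed by HCVcc-Cre virus (~0.5 moi). After 44 h further culture, luciferase substrate was added, plates held 15 min at room temperature, and luminescence read for 15 sec.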
# Pf growth 96h – P. falciparum growth inhibition at 96 hours; P. falciparum luciferase reporter growth, 96 h; Potency, µM (highest dose often 28.7 µM), actives largely listed as inhibitors; 6.9% of 320,000 active; AID 504834
#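 P. falciparum expressing integrated firefly luciferase, in erythrocytes at 2% hematocrit, 0.05% parasitemia, incubated with compounds 96 h at 37 C, 5% CO2. Growth inhibition read as loss of luminescence; two-generation exposure targets delayed-death apicoplast inhibitors.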
# Pf growth 48h – inhibits P. falciparum growth in the first generation, 48 h; P. falciparum luciferase growth in erythrocytes, 48 h; Potency, µM (titrated, usually from 28.7 µM), usual class: inhibitors; 5.9% of 310,000 active; AID 504832
#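 Parasite viability was followed by luminescence of a genomically integrated firefly luciferase. Cultures held 0.1% parasitemia at 2% hematocrit (final), incubated under 5% CO2 at 37 C.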
# HCMV antiviral – human cytomegalovirus inhibition; activity change, negative = inhibition, % at 57.5 µM; HFF cells, HCMV-luciferase reporter, 72 h; stronger effect = lower value; 4.5% of 410,000 active; in the data active means activity change below about -60%; inconclusive means no clear call, values can overlap the other calls; inactive means above about -39%
#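 Luciferase read-out from HCMV-luciferase-infected HFFs (MOI 1 PFU/cell) 72 h post infection at 37C; compounds added after 16 h cell attachment; activity normalized between buffer-only basal and Salinomycin (10uM) inhibitor controls.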
# A number is an active result; – = inactive; ? = inconclusive; · = not tested or not shown; ! = a repeat was not active. Unless noted, the call rests on the fitted dose curve; in most records, active means well fitted inhibition curve with a large enough effect; inconclusive means small, poorly fitted or top-dose-only effect, or another doubt; inactive means no such curve, though single readings can be large or run the other way.
SMILES,HCV inh,Pf growth 96h,Pf growth 48h,HCMV antiviral
Cc1nn(CC(=O)Nc2ccc3c(c2)nc(CCN2CCCCC2)n3C)c(=O)c2ccccc12,?,·,–,-63
O=C(NCc1ccccc1)C(=O)NCC(c1ccc2c(c1)OCO2)N1CCOCC1 (centres undefined),·,·,·,–
O=C(NC(=S)Nc1ccc(CN2CCOCC2)cc1)c1ccc(-c2ccc(Br)cc2)o1,–,?,13µM,·
Cc1cc(C)cc(N(C(=O)CNC(=O)c2ccco2)C(C(=O)NC2CCCC2)c2ccncc2)c1 (centres undefined),–,–,–,-67
COc1ccc(Cn2c(=O)[nH]c3cc(C(=O)N4CCN(c5ccccc5F)CC4)ccc3c2=O)cc1,?,11.7µM,11.7µM,–
CN(C)CCNc1ncnc2c1ncn2[C@H]1CN(Cc2ccncc2)C[C@@H](CO)O1,·,·,·,–
Cc1ccc(N2CCN(C(=O)c3cc4cc5ccc(C)cc5nc4s3)CC2C)cc1 (centres undefined),·,·,·,–
CN1/C(=C\C(=S)Nc2ccccc2)C(C)(C)c2ccccc21,?,?,?,-71
CN(C)C(=O)c1ccc(NC(=O)Cn2nnnc2-c2ccccc2F)cc1,·,·,·,–
Cn1c(=O)n(Cc2ccc(F)cc2)c(=O)c2c1nc1n2CCCN1C1CCCCC1,–,–,?,-67
Cc1ccc(NC(=O)C(C)OC(=O)c2ccc(NS(=O)(=O)c3ccc(F)c(F)c3)cc2)cc1 (centres undefined),?,?,–,–
COc1cccc(NC(=O)N(C)C[C@@H]2OCc3cn(nn3)CCCC(=O)N([C@H](C)CO)C[C@H]2C)c1,·,·,·,–
O=C(NCc1ccccc1)Nc1cccn(Cc2ccccc2Cl)c1=O,13µM,?,?,?
CCCc1nc2ccc([N+](=O)[O-])cc2[nH]1,–,10.4µM,–,–
O=C(/C=C/c1cccc(Cl)c1)c1nc2ccccc2[nH]1,?,–,?,–
COc1ccc(C2NC(=O)CS2)cc1OC (centres undefined),–,–,–,–
NC(=O)C1CCN(c2nc(-c3ccc(Cl)cc3)cs2)CC1,·,–,?,·
COc1cc(/C=C2/SC(=S)N(Cc3ccccc3)C2=O)ccc1OCC(=O)O,–,–,–,–
O=C(Nc1ccnn1C1CCN(C/C=C/c2ccccc2)CC1)C1CCCC1,–,?,13µM,?
CC1=C(C(=O)OCC2CCCO2)C(c2cccc(C(F)(F)F)c2)C2=C(CC(c3ccco3)CC2=O)N1 (centres undefined),?,·,13.1µM,–
Cc1ccccc1CNc1ccc(C(CC(N)=O)NC(=O)c2ccccc2)cc1[N+](=O)[O-] (centres undefined),11µM,?,?,?
C=CCn1cc(C(=O)NCCN(CC)CC)c(=O)c2cc(S(=O)(=O)N3CCCCCC3)ccc21,–,8.3µM,10µM,–
Cc1cccc(C(=O)NC(=S)NNC(=O)c2ccc(Cl)cc2)c1,?,?,–,-84
COc1ccc(Cl)cc1NC(=O)C1CCCN(S(=O)(=O)c2ccc3c(c2)CCCC(=O)N3)C1 (centres undefined),·,·,·,–
CSc1ccc(-c2nc3cccc(C)n3c2Nc2ccc3c(c2)OCO3)cc1,·,·,·,–
SMILES,HCV inh,Pf growth 96h,Pf growth 48h,HCMV antiviral
CCOC(=O)c1sc2c(c1C)c(=O)c(C(=O)OCC)cn2CC,–,–,2.33µM,–
O=[N+]([O-])c1ccc(S(=O)(=O)NCC(c2cccnc2)N2CCc3ccccc32)cc1 (centres undefined),–,15µM,12µM,–
Cc1ccc(C23CC4CC(CC(C(=O)NC(C)C)(C4)C2)C3)cc1,–,9.28µM,–,–
Cc1cc(=O)oc2c(N)c(O)ccc12,–,?,–,–
O=C(Nc1cnn(Cc2ccc(F)cc2)c1)c1cc2nc(-c3ccco3)cc(C(F)(F)F)n2n1,?,10.4µM,–,–
Cc1ccc(C)c(S(=O)(=O)N2CCN(C(=O)CCc3nc4ccccc4c(=O)[nH]3)CC2)c1,?,10.4µM,?,–
Cc1cc(C)cc(-n2c(C)nc3cc(C(=O)NCc4ccccc4Cl)ccc32)c1,·,·,·,–
Cc1nnsc1C(=O)NC1CCCc2c1cnn2-c1ccc(F)cc1F (centres undefined),?,?,–,-92
Cc1ccc(Nc2nnc(-c3ccc(N4CCOCC4)c([N+](=O)[O-])c3)c3ccccc23)cc1,25µM,?,–,-89
Cc1ccc(-c2cc(C(=O)Oc3ccc(C#N)cc3)no2)cc1,·,·,·,–
CN(C)c1cccc(NC(=O)C2Cc3c(-c4ccccc4Oc4ccccc4)ccnc3O2)c1 (centres undefined),·,·,·,-83
O=C1c2[nH]nc(-c3ccccc3O)c2C(c2ccc(F)cc2)N1CCO (centres undefined),·,·,·,–
O=C(Nc1c(F)c(F)c(F)c(F)c1F)OC[C@@H]1CSCCS(=O)(=O)N1,·,·,·,–
C=CCn1c(=N)n(CC(=O)c2ccc(Br)s2)c2ccccc21,?,13µM,12µM,-74
O=S(=O)(c1ccc(Oc2ccc(Cl)cc2)c(S(=O)(=O)N2CCCCC2)c1)N1CCCCC1,–,·,4.65µM,–
O=C(Nc1nc(-c2ccccc2)c(-c2ccccc2)o1)c1ccc(F)cc1,?,9.28µM,?,–
COCCN=C1OC(=O)N2C(=O)C3=C4[C@@H](C[C@H]5C(=O)N(c6ccccc6)C(=O)[C@H]5[C@H]4[C@@]12Cc1ccccc1)[C@H]1C(=O)N(c2ccccc2)C(=O)[C@H]1[C@H]3C,–,?,?,–
